Active and inactive are the calls of the source.
Tests used:
[1] = test system: PRMT1 (protein arginine N-methyltransferase 1); test: small molecules binding arginine methyltransferase PRMT1 – biochemical, small-molecule microarray, 635 nm fluorescence, primary screen (AID 1088); conditions: higher = more signal;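 note: binding of Prmt1 protein to compounds spotted on small-molecule microarray slides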
[2] = growth effects on S. cerevisiae YJM789 – YJM789 clinical isolate, OD600, 24 h, basal, primary screen (AID 1089); conditions: higher = more signal, called active from +8 up or from −8 down;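 note: growth of clinical yeast isolate S. cerevisiae YJM 789 seeded 1000 cells per well; test concentration not given here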
[3] = S. pombe growth modifiers, basal conditions – strain 972, OD600, 24 h, no modulator, primary screen (AID 1090);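 note: basal condition with compound alone and no growth modifier present; test concentration not given here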; conditions: S. pombe 972 growth, higher = more signal, called active from +8 up or from −8 down
[4] = budding yeast growth modifiers under rapamycin – strain BY4716, OD600, 96 h, primary screen (AID 1091); note: test concentration not given here; conditions: S. cerevisiae BY4716 + rapamycin, higher = more signal, called active from +8 up or from −8 down
[5] = biological target: Torsin-1A-interacting protein 2 (Homo sapiens) (UniProt Q8NFQ8); test: small molecules binding lysate-expressed LULL1 – cell lysate, human LULL1 lysate, 635/667 nm fluorescence, primary screen (AID 1092); conditions: small-molecule microarray, hLULL1 lysate binding, 635 nm fluorescence; higher = more signal;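 note: probe is lysate of COS7 cells overexpressing human LULL1; score merges per-feature 667 nm fluorescence with signal-to-noise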
[6] = optical density change of DRC41 E. coli – strain DRC41, OD650, 24 h, E. coli filamentation project, primary screen (AID 1093);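 note: MC1000 strain lacking acrAB efflux and sulA so SOS filamentation is blocked; test concentration not given here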; conditions: E. coli DRC41 growth, higher = more signal, called active from +8 up or from −8 down
[7] = probe aLefty2 binding to arrayed compounds – biochemical, biotinylated probe, 635/667 nm fluorescence, primary screen (AID 1094); conditions: small-molecule microarray, higher = more signal;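 note: score merges spot fluorescence near 667 nm with spot signal-to-noise ratio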
[8] = test system: Noggin (protein binding on small-molecule microarray); test: small molecules binding Noggin protein – biochemical, 635/667 nm fluorescence, primary screen (AID 1095); conditions: 635 nm fluorescence, higher = more signal;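 note: score merges 667 nm feature fluorescence with signal to noise over triplicate slides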
[9] = biological target: Neurogenic locus notch homolog protein 3 (Homo sapiens) (UniProt Q9UM47); test: small molecules binding NOTCH3 protein – biochemical, 635/667 nm fluorescence, primary screen (AID 1096); conditions: small-molecule microarray, 635 nm fluorescence, higher = more signal
[10] = probe aEGFR binding to arrayed compounds – biochemical, biotinylated probe, 635/667 nm fluorescence, primary screen (AID 1097); conditions: small-molecule microarray, higher = more signal;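 note: probe is a biotinylated anti-EGFR antibody binding compounds printed on slides; score combines fluorescence near 667 nm and signal to noise of each spot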
[11] = test system: Plasmodium falciparum Sir2 (PF13_0152, Sir2A); test: Plasmodium falciparum Sir2A binding compounds – biochemical, small-molecule microarray, 635 nm fluorescence, primary screen (AID 1098); conditions: fluorescence 635 nm, higher = more signal;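 note: score merges spot fluorescence intensity with its signal-to-noise ratio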
[12] = probe aDKK1 binding to arrayed compounds – biochemical, biotinylated probe, 635/667 nm fluorescence, primary screen (AID 1099); conditions: small-molecule microarray, higher = more signal;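 note: score merges 667nm spot fluorescence with signal to noise across triplicate slides; reference of the scale not given here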
[13] = probe aCHRDL2 binding to arrayed compounds – biochemical, biotinylated probe, 635/667 nm fluorescence, primary screen (AID 1100); conditions: small-molecule microarray, higher = more signal
[14] = change in splice reporter luminescence, either direction, cell-based, HEK293, spliceosome inhibition project, primary screen (AID 1101); conditions: HEK293 splicing luciferase reporter, 24 h, higher = more signal, called active from +8 up or from −8 down;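 note: HEK293 cells carrying a splicing-competent luciferase reporter gene; test concentration not given here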
[15] = biological target: Fibroblast growth factor 10 (Homo sapiens) (UniProt O15520); test: compounds binding fibroblast growth factor 10 – biochemical, small-molecule microarray, 635 nm fluorescence, primary screen (AID 1102); conditions: FGF10 binding, fluorescence 635 nm, higher = more signal
[16] = test system: glycogen synthase kinase-3 (GSK3A per assay name; protocol says GSK3B); test: compounds binding glycogen synthase kinase-3 – biochemical, small-molecule microarray, 635 nm fluorescence, GSK3A, primary screen (AID 1103); conditions: fluorescence 635 nm, higher = more signal; note: the record names both GSK3A and GSK3B
[17] = biological target: Epidermal growth factor receptor (Homo sapiens) (UniProt P00533); test: compounds binding epidermal growth factor receptor – biochemical, small-molecule microarray, 635 nm fluorescence, primary screen (AID 1104); conditions: EGFR binding, higher = more signal;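 note: score merges 667 nm emission intensity with spot signal to noise over triplicate slides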
[18] = biological target: Follistatin-related protein 3 (Homo sapiens) (UniProt O95633); test: compounds binding follistatin-related protein 3 – biochemical, small-molecule microarray, 635 nm fluorescence, primary screen (AID 1105); conditions: FSTL3 binding, higher = more signal;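 note: score merges emission near 667 nm and signal to noise per printed spot across three slides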
[19] = biological target: Dickkopf-related protein 1 (Homo sapiens) (UniProt O94907); test: small molecules binding DKK1 protein – biochemical, small-molecule microarray, 635 nm fluorescence scan, primary screen (AID 1106); conditions: higher = more signal;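 note: score merges emission near 667 nm with signal to noise over three replicate slides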
[20] = test system: Inhibin beta A chain (activin A); test: small molecules binding activin A – biochemical, small-molecule microarray, 635 nm fluorescence scan, primary screen (AID 1107); conditions: INHBA, higher = more signal;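 note: mouse activin A protein probed at 4.33 µg/mL on printed slides; score merges bound-protein fluorescence near 667 nm with spot signal-to-noise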

Follistatin-related protein 3 (Homo sapiens), sequence (O95633 whole entry, looked up): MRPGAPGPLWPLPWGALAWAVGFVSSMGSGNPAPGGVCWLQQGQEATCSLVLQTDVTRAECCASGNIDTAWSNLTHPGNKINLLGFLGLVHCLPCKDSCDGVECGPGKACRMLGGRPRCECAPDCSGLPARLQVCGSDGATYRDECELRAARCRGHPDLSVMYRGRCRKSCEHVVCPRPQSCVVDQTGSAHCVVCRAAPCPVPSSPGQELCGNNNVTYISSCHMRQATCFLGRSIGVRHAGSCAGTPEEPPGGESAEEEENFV
Neurogenic locus notch homolog protein 3 (Homo sapiens), sequence (Q9UM47 whole entry, looked up): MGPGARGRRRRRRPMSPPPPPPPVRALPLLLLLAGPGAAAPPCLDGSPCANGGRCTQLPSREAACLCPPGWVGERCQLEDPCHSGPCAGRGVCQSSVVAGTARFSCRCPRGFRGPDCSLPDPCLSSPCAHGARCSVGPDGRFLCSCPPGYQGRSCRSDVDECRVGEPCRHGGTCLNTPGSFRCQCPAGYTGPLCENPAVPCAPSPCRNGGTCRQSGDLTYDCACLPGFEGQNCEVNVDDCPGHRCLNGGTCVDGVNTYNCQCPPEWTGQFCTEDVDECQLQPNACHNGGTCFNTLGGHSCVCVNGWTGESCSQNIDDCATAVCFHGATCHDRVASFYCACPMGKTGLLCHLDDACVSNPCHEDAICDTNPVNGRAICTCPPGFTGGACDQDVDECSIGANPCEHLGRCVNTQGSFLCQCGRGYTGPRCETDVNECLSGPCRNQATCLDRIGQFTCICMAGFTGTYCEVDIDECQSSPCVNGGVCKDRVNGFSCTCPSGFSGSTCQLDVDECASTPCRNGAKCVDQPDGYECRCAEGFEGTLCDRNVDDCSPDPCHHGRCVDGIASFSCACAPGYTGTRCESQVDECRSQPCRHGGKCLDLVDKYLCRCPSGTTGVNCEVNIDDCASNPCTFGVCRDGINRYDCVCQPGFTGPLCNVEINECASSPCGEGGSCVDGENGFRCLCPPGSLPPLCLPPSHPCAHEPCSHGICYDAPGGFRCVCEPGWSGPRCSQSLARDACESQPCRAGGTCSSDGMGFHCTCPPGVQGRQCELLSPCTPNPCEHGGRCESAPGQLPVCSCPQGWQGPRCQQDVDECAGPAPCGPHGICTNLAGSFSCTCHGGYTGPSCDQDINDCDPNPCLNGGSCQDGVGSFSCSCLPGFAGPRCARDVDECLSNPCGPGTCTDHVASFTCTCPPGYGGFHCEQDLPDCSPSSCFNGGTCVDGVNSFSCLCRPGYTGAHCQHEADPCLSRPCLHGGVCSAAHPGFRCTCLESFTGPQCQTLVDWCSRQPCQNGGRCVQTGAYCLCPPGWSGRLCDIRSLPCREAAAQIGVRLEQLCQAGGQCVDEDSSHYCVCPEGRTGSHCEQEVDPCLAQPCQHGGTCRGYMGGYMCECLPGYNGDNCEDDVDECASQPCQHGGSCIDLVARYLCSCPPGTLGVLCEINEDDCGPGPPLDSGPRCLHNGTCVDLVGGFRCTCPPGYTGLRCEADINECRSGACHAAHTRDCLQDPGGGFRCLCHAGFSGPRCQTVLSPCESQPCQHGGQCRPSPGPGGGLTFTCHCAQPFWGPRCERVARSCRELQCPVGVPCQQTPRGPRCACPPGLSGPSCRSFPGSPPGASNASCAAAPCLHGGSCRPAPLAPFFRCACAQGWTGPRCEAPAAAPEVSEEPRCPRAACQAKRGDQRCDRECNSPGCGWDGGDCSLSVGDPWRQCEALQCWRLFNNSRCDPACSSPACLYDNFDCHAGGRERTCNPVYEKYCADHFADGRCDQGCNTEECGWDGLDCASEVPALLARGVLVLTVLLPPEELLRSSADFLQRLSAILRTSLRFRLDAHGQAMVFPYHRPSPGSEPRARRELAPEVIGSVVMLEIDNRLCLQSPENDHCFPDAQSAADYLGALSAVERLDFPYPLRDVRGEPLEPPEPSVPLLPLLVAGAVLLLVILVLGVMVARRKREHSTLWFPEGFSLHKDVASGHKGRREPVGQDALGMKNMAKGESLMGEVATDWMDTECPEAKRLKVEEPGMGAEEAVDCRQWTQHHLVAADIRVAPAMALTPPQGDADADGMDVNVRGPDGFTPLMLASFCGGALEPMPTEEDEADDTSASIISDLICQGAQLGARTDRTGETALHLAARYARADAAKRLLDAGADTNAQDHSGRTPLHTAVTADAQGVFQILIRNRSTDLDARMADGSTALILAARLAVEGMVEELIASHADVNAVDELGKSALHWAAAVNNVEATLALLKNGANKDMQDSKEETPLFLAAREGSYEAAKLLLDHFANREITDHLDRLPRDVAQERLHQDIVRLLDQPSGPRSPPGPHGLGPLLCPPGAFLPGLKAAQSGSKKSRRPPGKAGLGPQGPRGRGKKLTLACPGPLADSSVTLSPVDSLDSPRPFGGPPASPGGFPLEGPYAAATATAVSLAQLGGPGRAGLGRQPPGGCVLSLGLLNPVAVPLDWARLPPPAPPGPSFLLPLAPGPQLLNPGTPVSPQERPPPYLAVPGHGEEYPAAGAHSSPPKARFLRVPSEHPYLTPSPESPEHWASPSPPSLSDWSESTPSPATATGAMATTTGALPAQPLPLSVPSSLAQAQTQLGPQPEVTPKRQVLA
Torsin-1A-interacting protein 2 (Homo sapiens), sequence (Q8NFQ8 whole entry, looked up): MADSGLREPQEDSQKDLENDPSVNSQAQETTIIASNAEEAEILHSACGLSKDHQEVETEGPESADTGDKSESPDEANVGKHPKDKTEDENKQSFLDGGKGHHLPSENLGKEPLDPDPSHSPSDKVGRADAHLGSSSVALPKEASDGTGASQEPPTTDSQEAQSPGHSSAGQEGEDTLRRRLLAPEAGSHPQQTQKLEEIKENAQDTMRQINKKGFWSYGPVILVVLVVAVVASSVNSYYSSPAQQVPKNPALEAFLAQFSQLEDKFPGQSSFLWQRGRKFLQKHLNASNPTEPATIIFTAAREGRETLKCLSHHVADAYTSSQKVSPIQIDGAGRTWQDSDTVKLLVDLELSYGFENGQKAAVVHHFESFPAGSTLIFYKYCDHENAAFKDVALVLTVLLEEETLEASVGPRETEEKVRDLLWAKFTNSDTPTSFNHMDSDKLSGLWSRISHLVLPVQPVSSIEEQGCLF
Dickkopf-related protein 1 (Homo sapiens), sequence (O94907 whole entry, looked up): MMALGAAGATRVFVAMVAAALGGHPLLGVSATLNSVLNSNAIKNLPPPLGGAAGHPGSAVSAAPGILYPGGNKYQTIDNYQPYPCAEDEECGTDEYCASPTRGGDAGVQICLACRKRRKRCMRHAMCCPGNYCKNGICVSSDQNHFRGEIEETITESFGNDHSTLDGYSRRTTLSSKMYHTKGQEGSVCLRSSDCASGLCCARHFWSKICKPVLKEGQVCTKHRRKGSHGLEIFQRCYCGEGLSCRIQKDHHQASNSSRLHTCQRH
Epidermal growth factor receptor (Homo sapiens), sequence (P00533 whole entry, looked up): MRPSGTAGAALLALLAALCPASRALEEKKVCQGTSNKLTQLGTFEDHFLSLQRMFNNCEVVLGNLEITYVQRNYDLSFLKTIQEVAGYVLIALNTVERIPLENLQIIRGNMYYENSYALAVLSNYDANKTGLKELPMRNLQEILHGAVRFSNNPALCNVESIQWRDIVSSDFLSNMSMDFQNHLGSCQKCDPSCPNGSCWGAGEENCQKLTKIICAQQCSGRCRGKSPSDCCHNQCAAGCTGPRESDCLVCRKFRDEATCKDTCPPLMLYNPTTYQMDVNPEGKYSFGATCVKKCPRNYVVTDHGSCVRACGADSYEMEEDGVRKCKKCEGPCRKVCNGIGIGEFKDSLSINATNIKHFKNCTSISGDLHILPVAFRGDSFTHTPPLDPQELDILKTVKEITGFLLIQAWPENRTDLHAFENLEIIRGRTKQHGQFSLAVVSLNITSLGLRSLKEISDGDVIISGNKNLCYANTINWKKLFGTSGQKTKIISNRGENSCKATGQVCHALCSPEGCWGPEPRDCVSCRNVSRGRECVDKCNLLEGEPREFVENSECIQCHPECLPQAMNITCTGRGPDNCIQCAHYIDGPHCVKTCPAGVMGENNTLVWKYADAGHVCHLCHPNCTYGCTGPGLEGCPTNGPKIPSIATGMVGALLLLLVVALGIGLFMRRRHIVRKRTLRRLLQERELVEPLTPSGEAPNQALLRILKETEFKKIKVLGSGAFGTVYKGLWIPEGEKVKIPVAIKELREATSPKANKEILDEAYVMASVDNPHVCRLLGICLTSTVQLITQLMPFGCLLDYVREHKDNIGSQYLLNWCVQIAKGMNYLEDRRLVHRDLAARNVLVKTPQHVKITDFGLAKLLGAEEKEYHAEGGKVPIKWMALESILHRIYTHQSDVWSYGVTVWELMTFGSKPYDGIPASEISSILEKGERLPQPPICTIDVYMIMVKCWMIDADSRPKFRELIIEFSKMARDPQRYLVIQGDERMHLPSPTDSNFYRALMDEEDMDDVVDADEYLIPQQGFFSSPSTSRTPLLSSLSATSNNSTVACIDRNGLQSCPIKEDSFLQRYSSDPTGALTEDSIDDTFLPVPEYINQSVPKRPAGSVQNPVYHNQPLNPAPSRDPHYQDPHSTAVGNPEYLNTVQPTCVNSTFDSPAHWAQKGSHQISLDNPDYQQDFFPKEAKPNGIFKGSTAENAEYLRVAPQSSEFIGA
Fibroblast growth factor 10 (Homo sapiens), sequence (O15520 whole entry, looked up): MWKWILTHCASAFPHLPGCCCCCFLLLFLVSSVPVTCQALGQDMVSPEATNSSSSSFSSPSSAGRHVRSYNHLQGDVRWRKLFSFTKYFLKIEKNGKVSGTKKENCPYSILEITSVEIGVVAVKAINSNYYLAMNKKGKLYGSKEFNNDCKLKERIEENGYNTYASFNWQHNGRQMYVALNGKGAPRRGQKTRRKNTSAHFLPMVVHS

C[N+](C)(C)CCCC[C@@H]1NC(=O)[C@H]2C[C@@H](C(=O)O)[C@@H](c3ccc(O)cc3)N2C1=O
composite z-score [1]: 0.777 | z-score [2]: -1.56 (inactive) | z-score [3]: -1.28 (inactive) | z-score [4]: -0.5 (inactive) | composite z-score [5]: 2.61 | z-score [6]: 1.26 (inactive) | composite z-score [7]: -0.0481 | composite z-score [8]: 0.447 | composite z-score [9]: 0.5 | composite z-score [10]: -0.158 | composite z-score [11]: 0.327 | composite z-score [12]: -0.0349 | composite z-score [13]: 0.149 | z-score [14]: -0.303 (inactive) | composite z-score [15]: 0.158 | composite z-score [16]: 0.984 | composite z-score [17]: -0.102 | composite z-score [18]: 0.0506 | composite z-score [19]: 0.971 | composite z-score [20]: 0.832

Cc1ccc(S(=O)(=O)N2[C@@H](c3ccccc3)C(C(=O)O)=C[C@H]2C(C)(C)C)cc1
composite z-score [1]: 1.55 | z-score [2]: -0.601 (inactive) | z-score [3]: -0.273 (inactive) | z-score [4]: -0.802 (inactive) | composite z-score [5]: 2.88 | z-score [6]: -0.231 (inactive) | composite z-score [7]: 0.152 | composite z-score [8]: 0.126 | composite z-score [9]: 1.08 | composite z-score [10]: 0.131 | composite z-score [11]: 1.19 | composite z-score [12]: 1.08 | composite z-score [13]: 1.01 | z-score [14]: 0.233 (inactive) | composite z-score [15]: 0.644 | composite z-score [16]: 1.35 | composite z-score [17]: 0.374 | composite z-score [18]: 0.819 | composite z-score [19]: 0.0781 | composite z-score [20]: -0.124

CC(C)(C)OC(=O)CC[C@@]1(C(=O)N2CCOCC2)N=C(c2ccc(OCCCO)cc2)O[C@@H]1c1ccccc1CN=[N+]=[N-]
composite z-score [1]: 1.38 | z-score [2]: -0.335 (inactive) | z-score [3]: -0.183 (inactive) | z-score [4]: -0.654 (inactive) | composite z-score [5]: 3.83 | z-score [6]: 0.675 (inactive) | composite z-score [7]: 0.313 | composite z-score [8]: 1.06 | composite z-score [9]: 0.985 | composite z-score [10]: 0.103 | composite z-score [11]: 1.23 | composite z-score [12]: 0.956 | composite z-score [13]: 1.15 | z-score [14]: 0.178 (inactive) | composite z-score [15]: 1.28 | composite z-score [16]: 0.818 | composite z-score [17]: 0.234 | composite z-score [18]: 0.488 | composite z-score [19]: -0.0447 | composite z-score [20]: 1.01

COC(=O)C(CC#Cc1ccc2c(c1)[C@]1(C(=O)N2)[C@H](C(=O)NC[C@H](O)c2ccccc2)[C@H]2C(=O)O[C@H](c3ccccc3)[C@H](c3ccccc3)N2[C@@H]1c1ccc(O)cc1)C(=O)OC
composite z-score [1]: 0.356 | z-score [2]: 0.542 (inactive) | z-score [3]: 0.793 (inactive) | z-score [4]: 0.162 (inactive) | composite z-score [5]: 0.719 | z-score [6]: -1.02 (inactive) | composite z-score [7]: -0.055 | composite z-score [8]: 0.264 | composite z-score [9]: 0.401 | composite z-score [10]: -0.0509 | composite z-score [11]: 0.535 | composite z-score [12]: -0.107 | composite z-score [13]: 0.369 | z-score [14]: 0.266 (inactive) | composite z-score [15]: 0.243 | composite z-score [16]: -0.857 | composite z-score [17]: 0.221 | composite z-score [18]: -0.0104 | composite z-score [19]: -0.293 | composite z-score [20]: -0.137

C=CCOC(=O)[C@H]1[C@@H]2C(=O)O[C@@H](c3ccccc3)[C@@H](c3ccccc3)N2[C@@H](c2ccc(OCCOC(=O)[C@H]3C[C@H]4C(=O)NCC(=O)N4[C@H]3c3cccc(OCCO)c3)cc2)[C@]12C(=O)Nc1ccc(I)cc12
composite z-score [1]: 1.54 | z-score [2]: 1.29 (inactive) | z-score [3]: 0.682 (inactive) | z-score [4]: 3.48 (inactive) | composite z-score [5]: 2.78 | z-score [6]: 0.0763 (inactive) | composite z-score [7]: -0.172 | composite z-score [8]: 1.69 | composite z-score [9]: 1.06 | composite z-score [10]: 0.0389 | composite z-score [11]: 1.1 | composite z-score [12]: -0.109 | composite z-score [13]: 0.0341 | z-score [14]: 0.341 (inactive) | composite z-score [15]: 1.37 | composite z-score [16]: 1.3 | composite z-score [17]: 0.504 | composite z-score [18]: 1.37 | composite z-score [19]: 0.614 | composite z-score [20]: 0.622

CCCCCCc1nc(-c2ccc(OC)nc2)c(C)c2c1[Si](C(C)C)(C(C)C)OC2
composite z-score [1]: 0.319 | z-score [2]: -0.0796 (inactive) | z-score [3]: -0.329 (inactive) | z-score [4]: 0.182 (inactive) | composite z-score [5]: -0.627 | z-score [6]: 0.836 (inactive) | composite z-score [7]: 0.054 | composite z-score [8]: 0.293 | composite z-score [9]: 0.0448 | composite z-score [10]: -0.131 | composite z-score [11]: -0.299 | composite z-score [12]: -0.202 | composite z-score [13]: -0.358 | z-score [14]: -2 (inactive) | composite z-score [15]: -0.168 | composite z-score [16]: -0.264 | composite z-score [17]: 0.218 | composite z-score [18]: 0.565 | composite z-score [19]: 1.03 | composite z-score [20]: 0.444

OCCCc1cc[n+](Cc2cc3c(cc2Br)OCO3)cc1
composite z-score [1]: 0.115 | z-score [2]: -0.41 (inactive) | z-score [3]: -0.688 (inactive) | z-score [4]: -0.213 (inactive) | composite z-score [5]: -0.0854 | z-score [6]: 0.0566 (inactive) | composite z-score [7]: 0.193 | composite z-score [8]: -0.617 | composite z-score [9]: -0.785 | composite z-score [10]: -0.12 | composite z-score [11]: -0.837 | composite z-score [12]: -0.0013 | composite z-score [13]: 0.706 | z-score [14]: 0.341 (inactive) | composite z-score [15]: -0.741 | composite z-score [16]: -1.84 | composite z-score [17]: -1.15 | composite z-score [18]: -0.725 | composite z-score [19]: -0.625 | composite z-score [20]: 0.783

CC(C)[Si]1(C(C)C)OCc2cc(-c3ccc(-c4ccc(Cl)c(Cl)c4)o3)nc(-c3ccc(Oc4ccccc4)cc3)c21
composite z-score [1]: -1.67 | z-score [2]: 0.797 (inactive) | z-score [3]: -0.504 (inactive) | z-score [4]: 2.3 (inactive) | composite z-score [5]: -1.07 | z-score [6]: -0.888 (inactive) | composite z-score [7]: 0.0358 | composite z-score [8]: -1.78 | composite z-score [9]: -1.57 | composite z-score [10]: -0.447 | composite z-score [11]: -0.952 | composite z-score [12]: 0.118 | composite z-score [13]: 0.745 | z-score [14]: -1.25 (inactive) | composite z-score [15]: -1.78 | composite z-score [16]: -2.03 | composite z-score [17]: -1.46 | composite z-score [18]: -2.09 | composite z-score [19]: -2.01 | composite z-score [20]: 0.434

CCCCC=C[C@@H](NC(=O)C(C)(C)C)c1ccccc1
composite z-score [1]: 0.956 | z-score [2]: 0.924 (inactive) | z-score [3]: 1.84 (inactive) | z-score [4]: 4.33 (inactive) | composite z-score [5]: 1.08 | z-score [6]: -1.46 (inactive) | composite z-score [7]: 0.0769 | composite z-score [8]: -0.0096 | composite z-score [9]: 1.11 | composite z-score [10]: 0.313 | composite z-score [11]: 0.641 | composite z-score [12]: 0.715 | composite z-score [13]: 0.609 | z-score [14]: 0.41 (inactive) | composite z-score [15]: 0.548 | composite z-score [16]: 1.25 | composite z-score [17]: 0.357 | composite z-score [18]: 0.508 | composite z-score [19]: 0.15 | composite z-score [20]: 0.173

CCCN1C(=O)[C@@]2(c3ccc([N+](=O)[O-])cc3)CC(=O)N(C3CCCCC3)[C@@H]2c2ccc(CO)cc21
composite z-score [1]: 0.254 | z-score [2]: -0.383 (inactive) | z-score [3]: 1.29 (inactive) | z-score [4]: -0.117 (inactive) | composite z-score [5]: -0.298 | z-score [6]: -0.0384 (inactive) | composite z-score [7]: 0.198 | composite z-score [8]: 0.73 | composite z-score [9]: -0.327 | composite z-score [10]: 0.0785 | composite z-score [11]: 0.219 | composite z-score [12]: 0.27 | composite z-score [13]: -0.12 | z-score [14]: -0.237 (inactive) | composite z-score [15]: 0.453 | composite z-score [16]: 0.478 | composite z-score [17]: 0.121 | composite z-score [18]: 0.41 | composite z-score [19]: 1.2 | composite z-score [20]: 0.898

Reference: PubChem BioAssay
